Only some compounds are listed: those with a hit (about 3.8% of all), similar ones and a draw of the others.
Shn3 inh set2: inhibitors of Schnurri-3 3'UTR reporter in osteoblasts; inhibition, % at 12.5 µM; AID 588674; actives 0.52% (n = 360,000); Clone20 osteoblast Shn3 3'UTR firefly luciferase, 24 h;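 active means mean inhibition of at least 75% with every replicate also reaching 75%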;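 further: 0% = median of neutral control wells and 100% = pilot-screen positive control compound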
697 NFkB inh: inhibitors of the PMA/ionomycin-induced NF-kB reporter in 697 B cells. 697 B-cell NF-kB luciferase reporter, 16 h. inhibition, % at 4 µM. actives 0.33% (n = 330,000). AID 435022; in the data active means inhibition above about 35%
Jurkat NFkB inh: inhibitors of the PMA/ionomycin-induced NF-kB reporter in Jurkat cells. PMA/ionomycin-induced NF-kB luciferase reporter, luminescence. inhibition, % at 4 µM. actives 0.53% (n = 330,000); in the data active means inhibition above about 50%
Gli-Sufu antag: antagonists of Gli-Sufu signaling; Sufu-KO-LIGHT fibroblasts, Gli luciferase reporter luminescence; actives 0.74% (n = 340,000); inhibition, % at 5 µM;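 active means inhibition above about 55%, limit read from the data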;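 further: 0% = DMSO-treated cells and 100% = wells with medium but no cells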
Mdm2-MdmX inh: human Mdm2/MdmX binding inhibition. O15151+Q00987. SaOS-2 split-luciferase Mdm2/MdmX complementation, luminescence. inhibition, % at 8 µM. actives 3% (n = 330,000);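 active means inhibition of at least 50% at 8 µM in the primary screen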
Mdm2 MdmX conf: confirmation of human Mdm2/MdmX interaction inhibitors; shares compounds with Mdm2-MdmX inh; Mdm2-MdmX binding, luminescent assay; inhibition, % at 8 µM; actives 55% (n = 10,000); AID 489028; in the data active means inhibition above about 40%
FLuc counter: full-length luciferase inhibition in Mdm2/MdmX counter-screen | shares compounds with Mdm2-MdmX inh | SaOS-2 full-length luciferase counterscreen, luminescence | inhibition, % at 8 µM | actives 77% (n = 6,200) | AID 504607;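 active means mean inhibition at 8 µM reaching about 37%, which flags the compound as non-specific, limit read from the data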;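 further: p53-null SaOS-2 cells with luciferase driven by a doxycycline-inducible promoter; compound on cells about two nights before reading with doxycycline added after day one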
Starred values were filed as active, the others as inactive.

Screening COc1cccc(CN(C)C(=O)c2cccc(NC(=O)CC3SC(N4CCCCC4)=NC3=O)c2)c1OC (stereo not given) returned Shn3 inh set2 -9, 697 NFkB inh 9, Jurkat NFkB inh 2, Gli-Sufu antag -4 and Mdm2-MdmX inh 12.
Screening CC1(C(=O)NS(=O)(=O)c2ccc(Cl)cc2)CCN1C(=O)CCc1ccccc1 (stereo not given) returned Shn3 inh set2 -21.
Cc1cc(OCCN2CCC(Cc3ccccc3)CC2)ccc1[N+](=O)[O-] was read as Shn3 inh set2 -9, 697 NFkB inh -1, Jurkat NFkB inh 11, Gli-Sufu antag 35 and Mdm2-MdmX inh 18.
`CCOc1ccccc1CN1CCC(CO)(CCOc2ccccc2)CC1` gave Shn3 inh set2 -9, 697 NFkB inh 6, Jurkat NFkB inh 17, Gli-Sufu antag 17 and Mdm2-MdmX inh -16.
Screening O=C(Nc1nccs1)c1cccc(N2C(=O)c3cccc4c([N+](=O)[O-])ccc(c34)C2=O)c1 returned Shn3 inh set2 1, 697 NFkB inh -43, Jurkat NFkB inh -7, Gli-Sufu antag 11, Mdm2-MdmX inh 87* and Mdm2 MdmX conf 9.
O=C(NCc1ccccn1)C1CN(S(=O)(=O)c2ccccc2)CCN1S(=O)(=O)c1ccccc1 (stereo not given) was read as Shn3 inh set2 5, 697 NFkB inh 1, Jurkat NFkB inh 13, Gli-Sufu antag -2 and Mdm2-MdmX inh -13.
Screening O=C(Cc1ccc(Cl)cc1)Nc1ccc2oc(-c3ccncc3)nc2c1 returned Shn3 inh set2 7, 697 NFkB inh -13, Jurkat NFkB inh -9, Gli-Sufu antag 4, Mdm2-MdmX inh 55* and Mdm2 MdmX conf 21.
Screening Cc1c(C(=O)Nc2nc(-c3ccccn3)cs2)oc2ccccc12 returned Shn3 inh set2 17, 697 NFkB inh 1, Jurkat NFkB inh -1, Gli-Sufu antag -14, Mdm2-MdmX inh 67*, Mdm2 MdmX conf 64* and FLuc counter 47*.
`COc1cc(/C=N/NC(N)=O)ccc1OCC(=O)Nc1cc(C)c(C)cc1Br` gave Shn3 inh set2 -9, 697 NFkB inh 12, Jurkat NFkB inh -5, Gli-Sufu antag 6, Mdm2-MdmX inh 81*, Mdm2 MdmX conf 50* and FLuc counter 106*.
Screening CCN(C[C@H]1N[C@@](Cc2ccccc2)(C(=O)OC)[C@H]2C(=O)N(Cc3ccccc3)C(=O)[C@@H]12)C(=O)Nc1ccc(C(F)(F)F)cc1 returned Shn3 inh set2 32, 697 NFkB inh -6, Jurkat NFkB inh -5, Gli-Sufu antag 2, Mdm2-MdmX inh 85*, Mdm2 MdmX conf 40* and FLuc counter 58*.
Screening COc1ccc(-c2csc(NC(=S)NC(=O)/C=C/c3ccco3)n2)cc1Br returned Shn3 inh set2 17, 697 NFkB inh -56, Jurkat NFkB inh 38, Gli-Sufu antag 13, Mdm2-MdmX inh 85*, Mdm2 MdmX conf 65* and FLuc counter 59*.
`CC1=C(C(=O)N(C(C)C)C(C)C)CC(CC(=O)NCc2cccs2)C(=O)N1Cc1ccccc1` (stereo not given) gave Shn3 inh set2 5.
For Cc1cc2c(=O)n(Cc3ccco3)c(SCC(=O)N3CCCc4ccccc43)nc2s1 the results were Shn3 inh set2 59, 697 NFkB inh 21, Jurkat NFkB inh 15, Gli-Sufu antag 10, Mdm2-MdmX inh 57* and Mdm2 MdmX conf 21.
Screening Cc1c(C(=O)Nc2ccc(Cl)cc2)c2ccccn2c1C(=O)c1ccc([N+](=O)[O-])cc1 returned Shn3 inh set2 2, 697 NFkB inh -11, Jurkat NFkB inh -3, Gli-Sufu antag 5 and Mdm2-MdmX inh 15.

Screens: PubChem, several laboratories
